Measles CPE: protection of cells from measles virus. Measles virus-infected cells, CPE protection, absorbance. protection (pct of control), % at 4 µM. 140,000 compounds, 1.5% hits. AID 841; in the data active = protection mostly above about 24%, no sharp cut-off; inactive = mostly below about 26%
PostGolgi ctrl: yeast control strain growth, post-Golgi counter-screen; efflux-deficient yeast background strain, growth absorbance A615, 16 h; inhibition, % at 10 µM; 98,000 compounds, 5% hits; AID 738
PostGolgi yeast: growth inhibition of a yeast mutant, post-Golgi transport screen | AID 739 | post-Golgi transport phenotypic cell assay | 98,000 compounds, 0.9% hits | inhibition, % at 10 µM;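 also: yeast cells grown in 1536-well plates; yeast grown about 18 h at 30C before absorbance read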
MT1-MMP txn act: MT1-MMP promoter transcription activation; HT1080 MT1-MMP promoter luciferase reporter, luminescence, overnight; stronger effect = higher value; activation factor at 10 µM; 86,000 compounds, 0.16% hits; AID 750;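 active = activation factor of at least 2 for MT1-MMP transcription at 10 µM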
Hits are given with their value; n = inactive; x = not tested or not shown. A selection: hits, their analogues and other compounds. The true share with any hit is near 5.3%. Rule as the data show it, unless noted: active = inhibition above about 30%; inactive = the rest.

SMILES	Measles CPE	PostGolgi ctrl	PostGolgi yeast	MT1-MMP txn act
Cc1ccc(NC(=O)CSCC#N)cc1	n	n	n	x
COC(=O)/C(=N/Nc1ccccc1C)N1CCCc2ccccc21	n	x	x	x
COc1ccc(N/C=C(\C#N)c2nc3ccccc3n2C)c(OC)c1	n	49	n	n
O=c1c2sc3nc(N4CCOCC4)c4c(c3c2nnn1Cc1ccccc1)CCCC4	n	32	n	x
CCC1=C2CC[C@H]3C(=O)N(CC)C(=O)[C@H]3[C@H]2[C@@]2(Cc3ccccc3)C(=O)N(CCOC)C(=O)N2C1=O	x	x	x	n
CC(NC(=O)c1ccc(F)cc1)c1ccccc1 (centres undefined)	38	n	n	x
FC(F)(F)c1cnc(Sc2nc3nccc(-c4ccc(Cl)cc4)n3n2)c(Cl)c1	n	39.2	n	x
Cc1ccccc1Cn1ccc(NC(=O)CCSc2nc(-c3ccco3)cc(C(F)(F)F)n2)n1	n	54	n	n
CCN1CCCC1CNC(=O)C(=O)Nc1ccc(OC)cc1 (centres undefined)	n	42	n	x
COc1cccc2cc(C(=O)NCc3ccccn3)c(=O)oc12	n	x	x	2.1
CC(NC(=O)Nc1ccc(Cl)c(Cl)c1)C(c1ccccc1)N1CCOCC1 (centres undefined)	n	x	x	x
COc1cc(OC)c(OC)cc1/C=N/N(C)c1ccccc1	n	44.8	n	n
Cc1cc(Br)cn2ccnc12	n	n	n	x
CC(C)[C@H](NC(=O)Nc1cccc(C(F)(F)F)c1)C(=O)O	27.1	n	n	n
N#Cc1cc([N+](=O)[O-])c(-n2nnc3ccccc32)c([N+](=O)[O-])c1	n	n	n	x
O=S(=O)(Nc1c(S(=O)(=O)c2ccccc2)c2nc3ccccc3nc2n1C1CCCCC1)c1ccccc1	n	x	x	x
Cc1ccc(S(=O)(=O)NNC(=O)C(O)(c2ccccc2)c2ccccc2)cc1	n	x	x	x
CCc1nn(C)c(-c2n[nH]c(=S)n2N)c1Cl	44	n	n	x
Cc1cccc(OCC(=O)NNC(=O)c2cc3ccccc3oc2=O)c1	43	n	n	x
COC(=O)[C@@]1(Cc2ccccc2)[C@H]2c3cc(C(=O)N(C)C)n(Cc4ccc(O)c(OC)c4)c3C[C@H]2CN1C(=O)c1ccccc1	x	x	x	n
N#Cc1nc(Cc2cccc3ccccc23)oc1NCc1ccc(F)cc1	n	31	n	n
COC(=O)[C@H](C)NC(=O)NC(C)CCc1ccccc1 (some centres undefined)	n	36	n	n
CCNC(=S)N(Cc1ccc2c(c1)OCO2)C1CC(=O)N(c2ccc(F)cc2)C1=O (centres undefined)	n	n	n	x
Cc1cccc(Cn2cc(/C=C/[N+](=O)[O-])c3ccccc32)c1	n	61	n	x
COC(=O)c1cccc(NC(=O)CSc2nnnn2C)c1	n	n	n	n
SMILES	Measles CPE	PostGolgi ctrl	PostGolgi yeast	MT1-MMP txn act
COc1ccccc1CO/N=C/NC(=O)c1c(OC)ccnc1Oc1ccc(F)cc1	n	51	n	x
COc1ccccc1Oc1cc(C#N)c(C#N)cc1-n1nnc2ccccc21	n	30	n	x
CC(C)(C)NS(=O)(=O)c1cc(C(=O)Nc2sccc2C#N)ccc1Cl	n	x	x	x
NC(=O)C1CCN(C(=O)CSc2nc3ccccc3[nH]2)CC1	n	n	n	x
COc1ccccc1NS(=O)(=O)c1cc(C(=O)N2CC(C)CC(C)C2)ccc1C (centres undefined)	n	88	87	x
COCC(=O)N(Cc1ccccc1)c1ccccn1	n	n	n	n
CC(=O)Cn1c(N2CCC(Cc3ccccc3)CC2)nc2c1c(=O)[nH]c(=O)n2C	n	n	n	n
CCOC(=O)C1CCCN(C(=O)Cn2nc(CC)n3c(cc4sccc43)c2=O)C1 (centres undefined)	n	53	n	n
O=C(N/N=C/c1ccccc1Cl)c1n[nH]c2c1CCCC2	n	x	x	x
Oc1[nH]c2c(Cl)cc(Cl)cc2c1N=NC(=S)NCC1CCCO1 (centres undefined)	n	x	x	x
Cc1cccc2sc(NNC(=O)c3cc(-c4cccs4)nc4ccccc34)nc12	n	x	x	x
Cc1ccc(OCC(O)CN2CCN(c3ccccc3)CC2)cc1 (centres undefined)	n	n	n	n
CCN1CCN(CC(=O)N/N=C/c2ccc(F)cc2F)CC1	n	x	x	x
COc1ccc(-n2nnnc2-c2cnc3cc4c(cc3c2C)OCO4)cc1	53	n	n	x
COc1cc(CNCCc2ccc(F)cc2)ccc1OCc1ccc(Cl)nc1	n	n	n	x
O=c1cc(CO)occ1OCc1cccc(F)c1	n	33.3	n	x
CCn1c2c(c3cc(Br)ccc31)CCC/C2=N\O	n	41	n	x
CCOC(=O)CCCn1nc(C)n2c(cc3sccc32)c1=O	n	x	x	n
Cc1nc(-c2ccccc2)sc1-c1nc(-c2cccs2)ncc1S(=O)(=O)c1ccccc1	n	n	n	x
